Assay results: PubChem BioAssay (NCI)
Several values for one entry are separate records, joined by “and”; a condition that tells them apart may be missing. Equal values may be shown once. This is part of a sample that, as a whole, favours compounds with a hit. Of some 79,000 tested, about 15% had one in any assay. More than one record can exist for a structure, and the calls need not agree. Activity calls are given as the source filed them. Cut-off read from the data, not from the text of the source: active = growth inhibition above about 70%; inactive = the rest.

Columns and labels:
[1] = NCI Yeast Anticancer Drug Screen. Data for the wt1 strain (AID 149);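 note: 0% = growth of vehicle-treated wt1 cultures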; details: S. cerevisiae wt1 strain (SPY 50644) growth inhibition, stronger effect = higher value
Method in brief: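 Vehicle-normalised growth inhibition; strain wt1; compound exposure.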

[2] = NCI Yeast Anticancer Drug Screen. Data for the rad50EPP+ strain (AID 151);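 note: 0% = growth of vehicle-treated control cultures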; details: S. cerevisiae rad50 mutant strain, stronger effect = higher value
Method in brief: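 One strain with a rad50 alteration (rad50EPP+) was compound-treated, its growth then compared to that of vehicle controls.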

[3] = NCI Yeast Anticancer Drug Screen. Data for the mgt1 strain (AID 153); details: S. cerevisiae mgt1 mutant growth inhibition, stronger effect = higher value
Method in brief: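 After exposure of the mgt1 yeast mutant to compound, growth was measured and reported as inhibition compared with vehicle controls.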

[4] = NCI Yeast Anticancer Drug Screen. Data for the rad50 strain (AID 155);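 note: 0% = growth of vehicle-only cultures of the same strain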; details: S. cerevisiae rad50 strain growth inhibition, stronger effect = higher value
Method in brief: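 A DNA repair-deficient yeast mutant serves as the test organism; compound-induced growth inhibition is calculated against vehicle-treated cells.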

[5] = NCI Yeast Anticancer Drug Screen. Data for the mec2-1 strain (AID 157); details: S. cerevisiae mec2-1 strain, stronger effect = higher value
Method in brief: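 Test agents were screened against the mec2-1 yeast strain, with defined DNA repair or cell cycle alteration. Growth was scored as inhibition against vehicle-only controls.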

[6] = NCI Yeast Anticancer Drug Screen. Data for the rad14 strain (AID 159);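 note: 0% = growth of vehicle-treated control cultures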; details: S. cerevisiae rad14 strain growth inhibition, stronger effect = higher value
Method in brief: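 Vehicle-treated cultures served as the baseline for growth inhibition of a DNA repair-mutant yeast strain exposed to each compound.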

[7] = NCI Yeast Anticancer Drug Screen. Data for the sgs1 mgt1 strain (AID 161);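 note: 0% = growth of cultures given vehicle only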; details: S. cerevisiae sgs1 mgt1 strain, stronger effect = higher value
Method in brief: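 Mutant yeast exposed to compound; growth scored against vehicle-only wells.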

[8] = NCI Yeast Anticancer Drug Screen. Data for the CLN2oe strain (AID 163);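 note: 0% = growth of vehicle-only control cultures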; details: S. cerevisiae CLN2oe strain, stronger effect = higher value
Method in brief: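 Here, growth inhibition in a cell-cycle-altered yeast strain after compound exposure was quantified against vehicle control growth.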

[9] = NCI Yeast Anticancer Drug Screen. Data for the cln2 rad14 strain (AID 165);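 note: 0% = growth equal to vehicle treated cultures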; details: S. cerevisiae cln2 rad14 strain, stronger effect = higher value
Method in brief: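 Growth of compound-exposed yeast (cln2 rad14 genotype) measured and expressed as inhibition relative to vehicle.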

[10] = NCI Yeast Anticancer Drug Screen. Data for the bub3 strain (AID 167); details: S. cerevisiae bub3 mutant strain, stronger effect = higher value
Method in brief: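 Inhibition values come from growth of compound-treated mutant yeast normalised to vehicle-treated controls.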

[11] = NCI Yeast Anticancer Drug Screen. Data for the wt2 strain (AID 169);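 note: 0% = growth of vehicle-treated yeast cultures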; details: S. cerevisiae wt2 strain growth inhibition, stronger effect = higher value
Method in brief: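 Genetically defined yeast strains from a DNA-repair/cell-cycle panel were used. Compound-exposed yeast growth was measured, and the inhibition was calculated relative to vehicle treatment.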

[12] = NCI Yeast Anticancer Drug Screen. Data for the mlh1 strain (AID 171);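 note: 0% = growth of vehicle-treated control cultures of the same strain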; details: S. cerevisiae mlh1 strain growth inhibition, stronger effect = higher value
Method in brief: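 Here the genetically defined yeast mutant is grown with each compound, and the extent to which its growth falls below that of vehicle-exposed cells is reported.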

[13] = NCI Yeast Anticancer Drug Screen. Data for the sgs1 strain (AID 173);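 note: 0% = growth of vehicle-only control cultures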; details: S. cerevisiae sgs1 mutant, stronger effect = higher value
Method in brief: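 Relative growth inhibition, referenced to vehicle, was determined in a yeast strain with a defined alteration affecting DNA damage repair or cell cycle control after compound exposure.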

[14] = NCI Yeast Anticancer Drug Screen. Data for the mlh1 rad18 strain (AID 175); details: S. cerevisiae mlh1 rad18 strain growth inhibition, stronger effect = higher value
Method in brief: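 In this whole-cell yeast screen, a strain with altered DNA damage repair is challenged with compound, and its growth is measured against matched vehicle-treated controls.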

[15] = NCI Yeast Anticancer Drug Screen. Data for the rad18 strain (AID 177); details: S. cerevisiae rad18 mutant growth inhibition, stronger effect = higher value
Method in brief: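 Screen uses a yeast strain with a defined lesion in DNA damage repair; compound effect is read as loss of growth compared to untreated vehicle cultures.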

[16] = at 5.0 µM (retest, dose inferred, filed as 0.5)
[17] = at 50.0 µM (retest, dose inferred, filed as 5.0)

Measured: growth inhibition

Cc1ccc(N=Nc2ccc(O)c(=O)cc2)cc1
-10.6% (inactive) and 89.8% (active): [7]; at 50.0 µM
-6.6% (inactive) and 86.5% (active): [14]; at 50.0 µM
active: [1]; at 33.0 µM 78% | [1]; at 100.0 µM 91% | [2]; at 100.0 µM 87% | [3]; at 33.0 µM 86% | [3]; at 100.0 µM 91% | [4]; at 33.0 µM 83% | [4]; [17] 81% | [4]; at 100.0 µM 92% | [5]; at 33.0 µM 82% | [5]; at 100.0 µM 91% | [6]; at 33.0 µM 84% | [6]; at 100.0 µM 92% | [7]; [17] 95% | [8]; at 33.0 µM 83% | [8]; at 100.0 µM 93% | [9]; [17] 95% | [10]; at 33.0 µM 90% | [10]; [17] 91% | [10]; at 100.0 µM 92% | [11]; at 33.0 µM 87% | [11]; at 100.0 µM 94% | [12]; at 33.0 µM 83% | [12]; at 100.0 µM 90% | [13]; at 33.0 µM 85% | [13]; at 100.0 µM 93% | [14]; [17] 90% | [15]; at 33.0 µM 86% | [15]; at 100.0 µM 93%
8.6% (inactive) and 88.3% (active): [5]; at 50.0 µM
-18.2% (inactive) and 82.3% (active): [4]; at 50.0 µM
-1.5% (inactive) and 90.4% (active): [9]; at 50.0 µM
inactive: [1]; at 1.2 µM 1% | [1]; at 3.7 µM 25% | [1]; at 11.0 µM 37% | [2]; at 1.2 µM -31% | [2]; at 3.7 µM -64% | [2]; at 11.0 µM -24% | [2]; at 33.0 µM 62% | [3]; at 1.2 µM 8% | [3]; at 3.7 µM 29% | [3]; at 11.0 µM 56% | [4]; at 1.2 µM 4% | [4]; at 3.7 µM 5% | [4]; [16] 17% | [4]; at 11.0 µM 42% | [5]; at 1.2 µM -13% | [5]; at 3.7 µM -7% | [5]; [16] -2% | [5]; at 11.0 µM 26% | [5]; [17] 43% | [6]; at 1.2 µM -3% | [6]; at 3.7 µM 1% | [6]; at 11.0 µM 47% | [7]; [16] 53% | [8]; at 1.2 µM -2% | [8]; at 3.7 µM 16% | [8]; at 11.0 µM 47% | [9]; [16] 13% | [10]; at 1.2 µM -6% | [10]; at 3.7 µM 3% | [10]; [16] 6% | [10]; at 11.0 µM 49% | [11]; at 1.2 µM -4% | [11]; at 3.7 µM 21% | [11]; at 11.0 µM 48% | [12]; at 1.2 µM 3% | [12]; at 3.7 µM 5% | [12]; at 11.0 µM 47% | [13]; at 1.2 µM 7% | [13]; at 3.7 µM 28% | [13]; at 11.0 µM 57% | [14]; [16] 9% | [15]; at 1.2 µM 0% | [15]; at 3.7 µM 22% | [15]; at 11.0 µM 50%
-6.8% (inactive) and 87.5% (active): [10]; at 50.0 µM
